Reference: the supplement of paper PMC10849652
The full data set covers some 7,900 targets. This sample favours those with a hit. About 0.6% of all pairs of compound and target were hits. Unmarked numbers belong to inactive results.

Columns and labels:
Test in all cases: log2 fold change, soluble protein after heating vs DMSO (PISA); higher = thermal stabilisation; K562 cells, 10 uM, 30 min; active = over 0.2 and 3.5 SD of the protein, either way, in both replicates (recomputed)
IRAK-1-4 Inhibitor I = compound: C1COCCN1CCN2C3=CC=CC=C3N=C2NC(=O)C4=CC(=CC=C4)[N+](=O)[O-] [IRAK-1-4 Inhibitor I]
Summary of the method: (§1)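 K562 cells at 2×10^6 cells/mL were given 10 μM compound for 30 min. Aliquots then went through 3 min of heating across 48°C-58°C, were pooled, and were extracted in PBS with 0.5% NP-40 at 4°C, and the supernatant after 21,000xg for 90 min was quantified by TMTpro 16plex LC-MS/MS with channel sums equalised. Thermal stability relative to control samples, from duplicates, is given as log2 fold change.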

ibrutinib = compound: C=CC(=O)N1CCC[C@@H](n2nc(-c3ccc(Oc4ccccc4)cc3)c3c(N)ncnc32)C1 [ibrutinib]
Summary of the method: as §1

[1] = compound: CC(=O)c1cnc2ccc(-c3cc(Cl)c(O)c(Cl)c3)nc2c1N[C@H]1CC[C@H](CN(C)C)CC1
Summary of the method: as §1

ralimetinib = compound: CC(C)(C)Cn1c(N)nc2ccc(-c3[nH]c(C(C)(C)C)nc3-c3ccc(F)cc3)nc21 [ralimetinib]
Summary of the method: as §1

[2] = compound: CC(C)(O)CC(=O)NCCn1ccc2ncnc(Nc3ccc(Oc4cccc(C(F)(F)F)c4)c(Cl)c3)c21
Summary of the method: as §1

[3] = compound: CC(C)C1=C2N=C(C=C(N2N=C1)NCC3=CC=CC=C3)NCCCCCCN
Summary of the method: as §1

[4] = compound: CC(C)C[C@@H](C=O)NC(=O)[C@H](CC(C)C)NC(=O)[C@H](CC(C)C)NC(=O)OCc1ccccc1
Summary of the method: as §1

pinometostat = compound: CC(C)N(C[C@H]1O[C@@H](n2cnc3c(N)ncnc32)[C@H](O)[C@@H]1O)[C@H]1C[C@@H](CCc2nc3cc(C(C)(C)C)ccc3[nH]2)C1 [pinometostat]
Summary of the method: as §1

[5] = compound: CC1=C(C(CC(=O)N1)C2=CC=C(C=C2)C(F)(F)F)C(=O)NC3=C(C=C4C(=C3)C=NN4)F
Summary of the method: as §1

[6] = compound: CC1=C(C2=C(C=C1)C(=O)C3=CC=CC=C3N2CCCN)C
Summary of the method: as §1

[7] = compound: CC1=C(C=C(C=C1)NC(=O)C2=CC(=CC=C2)C(C)(C)C#N)NC3=CC4=C(C=C3)N=CN(C4=O)C
Summary of the method: as §1

[8] = compound: CC1=C(C=C(C=C1)NC(=O)C2=CC(=CC=C2)N(C)C)NC(=O)C3=CC=C(C=C3)O
Summary of the method: as §1

[9] = compound: CC1=CC=C(C=C1)SC2=C3C=C(SC3=CN=C2)C(=O)N
Summary of the method: as §1

[10] = compound: CC1=NC(=CC=C1)C2=C(N=C(N2)C(C)(C)C)C3=CC4=NC=CN=C4C=C3
Summary of the method: as §1

Nexturastat A = compound: CCCCN(Cc1ccc(C(=O)NO)cc1)C(=O)Nc1ccccc1 [Nexturastat A]
Summary of the method: as §1

vemurafenib = compound: CCCS(=O)(=O)Nc1ccc(F)c(C(=O)c2c[nH]c3ncc(-c4ccc(Cl)cc4)cc23)c1F [vemurafenib]
Summary of the method: as §1

[11] = compound: CCCS(=O)(=O)Nc1ccc(F)c(C(=O)c2c[nH]c3ncc(Cl)cc23)c1F
Summary of the method: as §1

[12] = compound: CCCc1cc(C)[nH]c(=O)c1CNC(=O)c1cc(-c2ccnc(N3CCN(C)CC3)c2)cc2c1cnn2C(C)C
Summary of the method: as §1

givinostat = compound: CCN(CC)Cc1ccc2cc(COC(=O)Nc3ccc(C(=O)NO)cc3)ccc2c1 [givinostat]
Summary of the method: as §1

barasertib = compound: CCN(CCCOc1ccc2c(Nc3cc(CC(=O)Nc4cccc(F)c4)[nH]n3)ncnc2c1)CCOP(=O)(O)O [barasertib]
Summary of the method: as §1

Sequence of UniProt P32019 (P32019 whole entry, looked up): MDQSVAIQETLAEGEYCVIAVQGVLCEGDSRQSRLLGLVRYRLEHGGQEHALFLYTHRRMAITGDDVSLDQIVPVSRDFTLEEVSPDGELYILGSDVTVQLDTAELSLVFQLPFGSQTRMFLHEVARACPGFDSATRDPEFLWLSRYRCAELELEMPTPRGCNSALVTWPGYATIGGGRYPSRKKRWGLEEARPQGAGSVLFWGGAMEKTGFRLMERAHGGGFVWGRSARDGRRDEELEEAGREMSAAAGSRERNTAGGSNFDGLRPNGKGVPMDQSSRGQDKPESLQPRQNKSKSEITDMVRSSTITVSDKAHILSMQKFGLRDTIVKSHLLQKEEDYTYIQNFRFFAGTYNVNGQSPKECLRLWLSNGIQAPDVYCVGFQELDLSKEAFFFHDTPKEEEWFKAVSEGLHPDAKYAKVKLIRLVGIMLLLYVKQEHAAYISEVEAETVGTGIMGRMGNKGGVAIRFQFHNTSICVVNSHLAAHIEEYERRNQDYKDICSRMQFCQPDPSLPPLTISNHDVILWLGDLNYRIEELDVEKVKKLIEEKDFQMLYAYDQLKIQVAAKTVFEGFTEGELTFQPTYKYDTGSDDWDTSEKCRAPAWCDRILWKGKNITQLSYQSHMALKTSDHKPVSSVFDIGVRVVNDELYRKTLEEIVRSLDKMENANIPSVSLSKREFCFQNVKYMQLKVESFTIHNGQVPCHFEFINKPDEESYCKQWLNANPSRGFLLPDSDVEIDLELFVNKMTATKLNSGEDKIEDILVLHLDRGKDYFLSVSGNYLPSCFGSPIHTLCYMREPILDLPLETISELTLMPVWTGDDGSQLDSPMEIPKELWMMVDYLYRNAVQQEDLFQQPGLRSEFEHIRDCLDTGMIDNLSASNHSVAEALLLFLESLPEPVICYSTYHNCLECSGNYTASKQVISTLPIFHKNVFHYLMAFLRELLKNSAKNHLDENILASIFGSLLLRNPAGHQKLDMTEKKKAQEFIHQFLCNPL
Sequence of UniProt Q9Y287 (Q9Y287 whole entry, looked up): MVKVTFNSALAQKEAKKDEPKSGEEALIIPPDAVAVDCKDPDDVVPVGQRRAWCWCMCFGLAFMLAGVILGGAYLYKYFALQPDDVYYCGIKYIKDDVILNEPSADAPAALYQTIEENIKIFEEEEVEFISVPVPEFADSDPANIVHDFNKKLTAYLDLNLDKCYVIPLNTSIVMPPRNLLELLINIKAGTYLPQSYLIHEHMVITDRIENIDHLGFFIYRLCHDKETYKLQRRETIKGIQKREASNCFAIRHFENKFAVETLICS
Sequence of UniProt Q4G0J3 (Q4G0J3 whole entry, looked up): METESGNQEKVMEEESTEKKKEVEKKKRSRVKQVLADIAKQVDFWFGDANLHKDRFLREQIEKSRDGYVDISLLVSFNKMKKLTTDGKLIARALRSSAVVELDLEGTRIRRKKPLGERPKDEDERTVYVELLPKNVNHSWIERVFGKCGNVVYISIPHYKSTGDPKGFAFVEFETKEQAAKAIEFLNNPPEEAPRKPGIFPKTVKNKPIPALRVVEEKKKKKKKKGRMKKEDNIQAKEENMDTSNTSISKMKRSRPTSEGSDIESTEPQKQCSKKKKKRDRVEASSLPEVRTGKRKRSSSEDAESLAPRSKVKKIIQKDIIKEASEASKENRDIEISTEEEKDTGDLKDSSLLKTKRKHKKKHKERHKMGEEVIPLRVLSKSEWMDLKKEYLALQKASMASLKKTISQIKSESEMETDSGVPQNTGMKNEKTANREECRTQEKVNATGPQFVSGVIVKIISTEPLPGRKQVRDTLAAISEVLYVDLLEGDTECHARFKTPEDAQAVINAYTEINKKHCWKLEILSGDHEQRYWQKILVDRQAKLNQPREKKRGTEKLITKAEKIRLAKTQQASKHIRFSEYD
Sequence of UniProt Q6N075 (Q6N075 whole entry, looked up): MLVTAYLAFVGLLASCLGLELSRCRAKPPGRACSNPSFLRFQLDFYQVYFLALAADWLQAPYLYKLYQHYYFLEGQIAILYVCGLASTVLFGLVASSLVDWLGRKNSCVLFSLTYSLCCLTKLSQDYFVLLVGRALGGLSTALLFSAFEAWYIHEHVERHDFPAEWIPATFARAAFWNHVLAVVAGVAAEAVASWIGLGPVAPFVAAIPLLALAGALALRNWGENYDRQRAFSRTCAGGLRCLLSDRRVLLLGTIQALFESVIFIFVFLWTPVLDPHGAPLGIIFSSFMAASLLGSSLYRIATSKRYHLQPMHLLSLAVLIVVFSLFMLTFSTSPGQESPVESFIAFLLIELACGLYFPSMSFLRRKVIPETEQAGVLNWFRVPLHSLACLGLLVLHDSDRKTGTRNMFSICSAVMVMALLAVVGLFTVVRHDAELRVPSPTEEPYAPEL
Sequence of UniProt O95372 (O95372 whole entry, looked up): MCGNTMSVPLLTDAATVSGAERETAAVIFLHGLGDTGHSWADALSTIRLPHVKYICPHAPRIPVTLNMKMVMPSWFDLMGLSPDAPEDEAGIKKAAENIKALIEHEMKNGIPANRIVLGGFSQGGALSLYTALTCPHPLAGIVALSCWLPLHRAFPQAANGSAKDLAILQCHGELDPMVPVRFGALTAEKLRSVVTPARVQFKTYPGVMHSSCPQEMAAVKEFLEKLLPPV
Sequence of UniProt Q14145 (Q14145 whole entry, looked up): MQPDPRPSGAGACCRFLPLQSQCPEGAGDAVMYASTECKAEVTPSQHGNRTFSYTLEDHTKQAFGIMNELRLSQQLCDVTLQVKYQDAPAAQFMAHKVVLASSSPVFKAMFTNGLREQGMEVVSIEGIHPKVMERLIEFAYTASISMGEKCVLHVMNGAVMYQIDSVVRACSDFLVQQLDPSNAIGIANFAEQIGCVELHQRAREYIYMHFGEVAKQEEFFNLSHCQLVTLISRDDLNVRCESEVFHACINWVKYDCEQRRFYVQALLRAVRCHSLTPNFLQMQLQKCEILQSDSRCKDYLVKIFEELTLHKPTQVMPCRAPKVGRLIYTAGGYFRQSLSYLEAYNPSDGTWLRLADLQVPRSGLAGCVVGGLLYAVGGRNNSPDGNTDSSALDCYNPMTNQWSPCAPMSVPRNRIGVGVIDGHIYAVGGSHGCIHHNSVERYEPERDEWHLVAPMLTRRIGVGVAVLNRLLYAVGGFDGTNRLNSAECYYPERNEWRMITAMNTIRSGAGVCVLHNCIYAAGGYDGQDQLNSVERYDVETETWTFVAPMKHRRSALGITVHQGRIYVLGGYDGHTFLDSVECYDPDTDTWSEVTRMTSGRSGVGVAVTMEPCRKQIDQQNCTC
Sequence of UniProt Q16891 (Q16891 whole entry, looked up): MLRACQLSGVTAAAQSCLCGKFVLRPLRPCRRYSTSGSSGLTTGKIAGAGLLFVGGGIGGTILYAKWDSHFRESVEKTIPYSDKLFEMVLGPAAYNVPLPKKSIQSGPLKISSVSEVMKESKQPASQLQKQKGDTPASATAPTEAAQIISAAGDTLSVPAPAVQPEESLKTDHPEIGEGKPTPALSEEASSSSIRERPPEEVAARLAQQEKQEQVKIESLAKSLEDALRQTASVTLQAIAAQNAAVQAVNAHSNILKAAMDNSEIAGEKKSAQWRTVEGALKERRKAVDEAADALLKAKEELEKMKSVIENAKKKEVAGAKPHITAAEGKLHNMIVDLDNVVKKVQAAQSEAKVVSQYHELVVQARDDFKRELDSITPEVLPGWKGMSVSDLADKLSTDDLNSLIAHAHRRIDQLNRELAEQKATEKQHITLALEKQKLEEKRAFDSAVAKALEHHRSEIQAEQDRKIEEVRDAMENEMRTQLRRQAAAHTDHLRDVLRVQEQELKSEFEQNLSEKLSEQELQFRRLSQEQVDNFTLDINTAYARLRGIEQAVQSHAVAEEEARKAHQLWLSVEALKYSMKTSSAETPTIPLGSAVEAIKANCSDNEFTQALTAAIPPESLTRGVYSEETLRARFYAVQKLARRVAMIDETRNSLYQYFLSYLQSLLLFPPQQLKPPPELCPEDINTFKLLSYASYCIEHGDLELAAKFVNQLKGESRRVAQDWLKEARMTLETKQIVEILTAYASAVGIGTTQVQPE

Row | Target | log2 fold change (IRAK-1-4 Inhibitor I) | log2 fold change (ibrutinib) | log2 fold change [1] | log2 fold change (ralimetinib) | log2 fold change [2] | log2 fold change [3] | log2 fold change [4] | log2 fold change (pinometostat) | log2 fold change [5] | log2 fold change [6] | log2 fold change [7] | log2 fold change [8] | log2 fold change [9] | log2 fold change [10] | log2 fold change (Nexturastat A) | log2 fold change (vemurafenib) | log2 fold change [11] | log2 fold change [12] | log2 fold change (givinostat) | log2 fold change (barasertib)
1 | ITM2B (UniProt Q9Y287) | -0.008 | 0.071 | -0.043 | -0.005 | -0.042 | -0.119 | 0.197 | 0.03 | 0.117 | -0.198 | 0.01 | -0.052 | 0.036 | -0.046 | -0.05 | -0.101 | -0.016 | -0.482 | 0.001 | 0.076
2 | KEAP1 (UniProt Q14145) | 0.008 | -0.085 | 0.022 | 0.074 | -0.07 | -0.233 (active) | 0.023 | 0.109 | -0.017 | 0.028 | -0.024 | 0.032 | 0.005 | -0.009 | 0.038 | 0.054 | 0.101 | 0.004 | 0.034 | 0.082
3 | KPNA6 (UniProt O60684) | -0.046 | -0.032 | -0.04 | 0.077 | -0.047 | -0.239 | 0.087 | 0.087 | 0.04 | -0.15 | -0.06 | -0.02 | -0.014 | -0.063 | 0.156 | -0.09 | 0.078 | 0.068 | 0.018 | 0.047
4 | MFSD5 isoform 2 (UniProt Q6N075) | -0.068 | -0.016 | -0.007 | 0.019 | -0.017 | -0.053 | 0.003 | 0.049 | 0.039 | -0.061 | 0.038 | 0.015 | -0.078 | 0.064 | -0.014 | 0.023 | -0.118 | -0.039 | -0.039 | 0.122
5 | LARP7 isoform 3 (UniProt Q4G0J3) | -0.061 | 0.031 | 0.063 | 0.111 | 0.021 | -0.246 | -0.057 | 0.05 | -0.063 | -0.383 (active) | -0.011 | 0.054 | -0.03 | -0.053 | 0.016 | 0.027 | 0.045 | 0.004 | -0.03 | 0
6 | LYPLA2 (UniProt O95372) | 0.062 | 0.003 | -0.134 | -0.036 | -0.106 | -0.04 | -0.056 | -0.067 | -0.021 | 0.197 | 0.043 | -0.131 | 0.082 | -0.056 | -0.071 | 0.132 | 0.038 | -0.001 | -0.055 | -0.099
7 | IMMT isoform 2 (UniProt Q16891) | 0.053 | -0.011 | 0.022 | 0.054 | 0.051 | 0.015 | -0.028 | 0.058 | 0.035 | -0.106 | 0.053 | 0.074 | -0.05 | 0.002 | -0.155 | -0.006 | 0.018 | 0.325 | 0.045 | 0.081
8 | INPP5B (UniProt P32019) | -0.1 | -0.048 | -0.013 | 0.062 | -0.053 | -0.308 (active) | 0.122 | 0.101 | 0.042 | -0.077 | 0.02 | -0.06 | -0.071 | 0.007 | 0.096 | -0.006 | -0.004 | 0.062 | 0.105 | 0.069
